Assay [1] is described as follows: rapamycin-like changes in RPL19A-GFP expression – cell-based, S. cerevisiae, multiplex flow cytometry, primary screen (AID 1862; in the data active = percent of DMSO control GFP below about 86%;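 note: lower values mimic rapamycin by blocking the RPL19A rise seen in DMSO cells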). Conditions: S. cerevisiae RPL19A-GFP strain, flow cytometry fluorescence, 3 h; at 10 µM; stronger effect = lower value. On the technique in general: Flow cytometry measures light scatter and fluorescence of single cells or particles in a stream.

A short description of assay [2]: TOR pathway GLN3 branch reporter MEP2-GFP changes – S. cerevisiae, multiplex flow cytometry, primary screen (AID 1867;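 active = GFP response, as percent of the DMSO control, above the screen-wide mean plus 3 SD, about 139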;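 note: median GFP channel fluorescence of barcode-gated MEP2-GFP cells measured by flow cytometry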). Conditions: S. cerevisiae MEP2-GFP strain, 3 h, at 10 µM, stronger effect = higher value, 100% means same as DMSO wells.
A short description of assay [3]: TOR pathway RTG branch CIT2 reporter changes – S. cerevisiae, GFP fusion, multiplex flow cytometry, primary screen (AID 1870;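 active = percent response above a set limit, the screen-wide mean plus 3 SD, cut at about 130% in these data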;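 note: barcoded CIT2-GFP strain pooled with four other GFP strains with rapamycin as positive control; median GFP fluorescence per well over plate mean of DMSO wells so 100% = DMSO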). Conditions: S. cerevisiae CIT2-GFP expression, 3 h, at 10 µM, stronger effect = higher value.
Assay [4] in a line: TOR pathway LAP4-GFP level changes – S. cerevisiae, multiplex flow cytometry, primary screen (AID 1873;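 active = GFP signal, as percent of the solvent control, above the screen mean plus 3 SD, about 149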). Conditions: S. cerevisiae LAP4-GFP expression, 3 h, at 10 µM, stronger effect = higher value.
The nature of assay [5]: yeast AGP1-GFP level changes, GLN3 branch – cell-based, multiplex flow cytometry, S. cerevisiae, primary screen (AID 1887;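 active = GFP signal above the screen-wide mean plus 3 SD, that is over about 124.5% of the solvent control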;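 note: AGP1-GFP fusion strain of S. cerevisiae within a five-strain barcoded multiplex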). Conditions: 3 h, at 10 µM, stronger effect = higher value.
Assay [6] in a line: reduced mouse 2C T cell binding to pMHC/ICAM-1 vesicles – MLPCN validation set, flow cytometry, LFA-1/ICAM-1 modulator project, pilot screen (AID 2523;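 active = response below a set limit, under 55% cells CD8-positive and vesicle-bound, and CD8 cells' 90th-percentile brightness under 279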;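 for vesicle binding response: mean PE anti-B7-1 fluorescence of CD8+ cells relative to row control; 100% = QL9-loaded vesicles with DMSO vehicle in the same plate row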). Conditions: 2C mouse CD8+ T cells, at 7 µM, stronger effect = lower value; double positive events: measured here: CD8+/vesicle+ event percentage.
In assay [7] the target is Integrin beta-1 (Homo sapiens) + Integrin alpha-4 (Homo sapiens) (UniProt P13612+P05556). The assay is described as follows: alpha4beta1 integrin LIBS antibody binding reduction – U937 cells, HUTS-21 mAb, flow cytometry, validation set, VLA-4 allosteric modulator project, pilot screen (AID 2674;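 active = inhibition above 50%, about 3 SD of the validation set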;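 note: antibody binding induced by the VLA-4 ligand LDV present at three times its Kd; 0% = LDV ligand with antibody and no compound and 100% = antibody without LDV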). Conditions: HUTS-21 LIBS mAb binding, at 6.7 µM, stronger effect = higher value, binding induced by LDV ligand.
Integrin beta-1 (Homo sapiens) + Integrin alpha-4 (Homo sapiens), sequence (P05556 whole entry, looked up): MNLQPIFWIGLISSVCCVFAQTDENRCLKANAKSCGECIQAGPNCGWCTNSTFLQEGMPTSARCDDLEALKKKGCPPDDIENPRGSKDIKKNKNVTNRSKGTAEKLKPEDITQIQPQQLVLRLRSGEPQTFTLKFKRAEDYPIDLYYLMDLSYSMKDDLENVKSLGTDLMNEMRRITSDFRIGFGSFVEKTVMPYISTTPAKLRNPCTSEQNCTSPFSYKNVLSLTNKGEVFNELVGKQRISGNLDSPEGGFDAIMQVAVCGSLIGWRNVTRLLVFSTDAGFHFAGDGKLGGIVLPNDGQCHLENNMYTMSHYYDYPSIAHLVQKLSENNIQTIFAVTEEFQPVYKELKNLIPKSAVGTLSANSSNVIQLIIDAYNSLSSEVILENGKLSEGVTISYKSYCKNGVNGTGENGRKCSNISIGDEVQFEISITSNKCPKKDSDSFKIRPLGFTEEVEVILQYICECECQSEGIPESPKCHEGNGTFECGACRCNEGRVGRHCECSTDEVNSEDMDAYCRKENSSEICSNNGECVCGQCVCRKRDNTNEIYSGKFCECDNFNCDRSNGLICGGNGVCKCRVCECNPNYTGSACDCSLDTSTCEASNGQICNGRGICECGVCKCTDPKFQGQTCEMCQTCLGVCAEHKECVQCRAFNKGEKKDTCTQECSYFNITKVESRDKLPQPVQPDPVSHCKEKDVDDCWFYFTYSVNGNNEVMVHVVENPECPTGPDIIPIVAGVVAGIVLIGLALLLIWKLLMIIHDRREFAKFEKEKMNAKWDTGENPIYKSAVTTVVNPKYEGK
Integrin beta-1 (Homo sapiens) + Integrin alpha-4 (Homo sapiens), sequence (P13612 whole entry, looked up): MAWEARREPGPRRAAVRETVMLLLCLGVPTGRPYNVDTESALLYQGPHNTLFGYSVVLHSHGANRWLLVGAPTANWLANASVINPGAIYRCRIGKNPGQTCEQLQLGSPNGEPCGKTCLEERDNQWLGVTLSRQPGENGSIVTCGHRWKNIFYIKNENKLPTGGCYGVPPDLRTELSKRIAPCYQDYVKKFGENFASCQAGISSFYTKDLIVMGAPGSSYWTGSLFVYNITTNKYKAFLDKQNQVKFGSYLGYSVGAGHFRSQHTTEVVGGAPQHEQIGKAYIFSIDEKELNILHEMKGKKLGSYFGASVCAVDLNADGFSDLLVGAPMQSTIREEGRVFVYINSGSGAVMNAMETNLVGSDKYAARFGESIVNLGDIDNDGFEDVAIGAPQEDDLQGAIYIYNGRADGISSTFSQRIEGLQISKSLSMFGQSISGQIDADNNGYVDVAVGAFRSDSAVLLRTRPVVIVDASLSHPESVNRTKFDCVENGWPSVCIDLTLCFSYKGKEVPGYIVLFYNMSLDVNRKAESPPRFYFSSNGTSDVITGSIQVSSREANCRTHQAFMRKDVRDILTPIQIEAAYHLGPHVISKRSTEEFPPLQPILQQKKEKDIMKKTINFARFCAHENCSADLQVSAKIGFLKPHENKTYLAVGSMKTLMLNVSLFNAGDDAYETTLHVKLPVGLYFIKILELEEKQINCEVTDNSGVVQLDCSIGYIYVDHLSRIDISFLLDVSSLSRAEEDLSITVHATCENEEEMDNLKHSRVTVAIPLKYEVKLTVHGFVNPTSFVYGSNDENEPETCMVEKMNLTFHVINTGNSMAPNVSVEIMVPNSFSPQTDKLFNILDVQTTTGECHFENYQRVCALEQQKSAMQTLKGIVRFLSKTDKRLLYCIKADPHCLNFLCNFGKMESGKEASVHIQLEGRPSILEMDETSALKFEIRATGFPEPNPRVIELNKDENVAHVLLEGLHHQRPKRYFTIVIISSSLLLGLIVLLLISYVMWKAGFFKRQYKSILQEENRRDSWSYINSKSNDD

A short description of assay [8]: calorie-restriction mimetic ROS inhibitors, yeast – validation compound set, pilot screen (AID 2706;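 active = superoxide response below 65% of plate, a cut near 3 SD across the whole screen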;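 note: yeast exposed to compound for one week at 30 degrees C before staining; 100% = mean of all compound wells on the same plate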). Conditions: S. cerevisiae aging, superoxide DHE fluorescence; at 10 µM, stronger effect = lower value.
The target of assay [9] is Beta-adrenergic receptor kinase 1 (Homo sapiens) (UniProt P25098). Kind of assay: GRK2 binders displacing RNA aptamer, biochemical, validation, human GRK2, bead flow cytometry (AID 488806;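 active = aptamer binding inhibition above 30%, about 3 SD of noise from non-fluorescent compounds; inactive = inhibition at or below 30%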). Conditions: bead-bound GRK2, FAM-aptamer displacement, at 10 µM, stronger effect = higher value.
Beta-adrenergic receptor kinase 1 (Homo sapiens), sequence (P25098 whole entry, looked up): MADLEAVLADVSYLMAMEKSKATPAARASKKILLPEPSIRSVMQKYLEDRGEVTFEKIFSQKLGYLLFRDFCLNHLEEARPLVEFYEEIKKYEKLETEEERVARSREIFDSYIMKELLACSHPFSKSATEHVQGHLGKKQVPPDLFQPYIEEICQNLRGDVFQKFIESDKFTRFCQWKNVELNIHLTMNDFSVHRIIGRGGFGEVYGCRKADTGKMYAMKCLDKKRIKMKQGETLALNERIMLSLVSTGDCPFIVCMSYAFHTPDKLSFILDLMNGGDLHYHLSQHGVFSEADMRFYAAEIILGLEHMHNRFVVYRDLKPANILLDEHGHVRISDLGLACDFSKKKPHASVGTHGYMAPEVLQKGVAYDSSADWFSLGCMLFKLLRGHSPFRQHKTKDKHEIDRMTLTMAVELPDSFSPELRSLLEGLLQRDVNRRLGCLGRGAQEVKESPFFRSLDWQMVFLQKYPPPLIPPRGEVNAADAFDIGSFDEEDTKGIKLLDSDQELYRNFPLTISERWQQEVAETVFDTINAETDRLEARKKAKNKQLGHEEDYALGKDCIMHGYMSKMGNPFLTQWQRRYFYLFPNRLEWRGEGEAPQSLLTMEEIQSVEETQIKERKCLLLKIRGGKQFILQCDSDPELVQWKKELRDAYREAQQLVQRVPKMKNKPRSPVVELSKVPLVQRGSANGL
Assay [10] deals with AP-2 complex subunit beta (Homo sapiens) (UniProt P63010). The assay is described as follows: beta-arrestin/AP2 interaction blockers – biochemical, validation set, GST-AP2 beads, flow cytometry, pilot screen (AID 504541).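 Note: AP2 carries R879A mutation and is captured from E. coli lysate; bead-bound FITC arrestin peptide fluorescence measuring arrestin peptide binding to AP2; 0% = DMSO wells and 100% = excess unlabeled arrestin peptide control.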 Conditions: FITC arrestin peptide, at 10 µM, stronger effect = higher value, AP2 beta2 appendage fragment, R879A mutant.
AP-2 complex subunit beta (Homo sapiens), sequence (P63010 whole entry, looked up, the tested form may be a part, one chain of several): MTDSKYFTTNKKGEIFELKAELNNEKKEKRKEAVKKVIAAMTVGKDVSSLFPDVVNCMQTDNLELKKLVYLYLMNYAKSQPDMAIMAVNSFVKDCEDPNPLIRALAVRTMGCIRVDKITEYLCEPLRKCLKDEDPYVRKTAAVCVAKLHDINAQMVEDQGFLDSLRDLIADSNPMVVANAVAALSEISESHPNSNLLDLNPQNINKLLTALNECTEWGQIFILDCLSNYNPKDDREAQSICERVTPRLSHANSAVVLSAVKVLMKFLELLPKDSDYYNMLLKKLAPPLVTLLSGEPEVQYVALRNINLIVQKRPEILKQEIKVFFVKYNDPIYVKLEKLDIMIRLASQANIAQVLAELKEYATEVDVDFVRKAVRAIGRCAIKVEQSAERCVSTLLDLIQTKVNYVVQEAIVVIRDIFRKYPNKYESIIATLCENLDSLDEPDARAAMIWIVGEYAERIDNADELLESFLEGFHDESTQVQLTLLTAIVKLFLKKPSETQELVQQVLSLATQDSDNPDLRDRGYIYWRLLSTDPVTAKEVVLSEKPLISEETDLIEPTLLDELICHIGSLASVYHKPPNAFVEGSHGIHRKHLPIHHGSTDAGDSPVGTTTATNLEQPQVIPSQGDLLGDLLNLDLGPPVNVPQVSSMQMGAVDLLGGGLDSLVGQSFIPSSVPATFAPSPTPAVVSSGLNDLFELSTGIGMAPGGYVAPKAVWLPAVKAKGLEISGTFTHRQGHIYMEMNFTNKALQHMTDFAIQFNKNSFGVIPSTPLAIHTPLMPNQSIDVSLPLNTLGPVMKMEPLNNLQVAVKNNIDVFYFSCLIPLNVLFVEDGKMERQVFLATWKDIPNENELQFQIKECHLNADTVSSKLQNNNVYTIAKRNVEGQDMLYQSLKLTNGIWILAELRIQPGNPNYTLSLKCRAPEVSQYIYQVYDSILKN
The nature of assay [11]: cytosolic pH regulators acting via V-ATPase – S. cerevisiae, pHLuorin, HTS validation (AID 504600; in the data active = response above about 15%;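 note: plate controls were DMSO for no effect and reference compound for full effect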). Conditions: V-ATPase proton transport, at 10 µM, stronger effect = higher value.
Assay [12] concerns anti-desmoglein-3 scFv antibody binding to human DSG3. Kind of assay: blockers of pathogenic pemphigus antibody–desmoglein-3 binding – biochemical, validation compound set, bead-based, flow cytometry, pilot screen (AID 588368;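 active = binding below the plate cutoff, the plate median minus 3 SD, with a reading above zero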;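 note: signal is the median channel fluorescence of bead-bound GFP antibody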). Conditions: Protein G beads, DSG3-Fc, scFv-GFP binding, at 10 µM, stronger effect = lower value.
The nature of assay [13]: Nile Red efflux blockade in pump-expressing yeast – validation compound set, multiplex, phenotypic, pilot screen (AID 588506;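 active = efflux inhibition above 0.42, the validation set average plus 4 SD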;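 note: Nile Red retained in cells so higher fluorescence means more efflux inhibition; 0 = negative control wells and 1 = enniatin B 25 µM full block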). Conditions: S. cerevisiae pump-expressing triplex, Nile Red efflux flow cytometry; at 10 µM; stronger effect = higher value; the pumps come from Candida albicans.
Assay [14] addresses ATP-binding cassette sub-family B member 6 (Homo sapiens) (UniProt Q9NP58). Kind of assay: blockers of ABCB6-driven porphyrin uptake – K562-ABCB6 cells, flow cytometry, validation set, pilot screen (AID 588550;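 active = inhibition above the screen-wide mean plus 3 SD, about 51%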;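 note: 0% = DMSO wells and 100% = benzethonium chloride 70 µM positive control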). Conditions: K562-ABCB6 porphyrin accumulation, 1 h, at 10 µM, stronger effect = higher value.
Assay [15] is described as follows: AML differentiation inducers, ER-HoxA9 marrow cells – cell-based, GFP/MAC1 double positive, flow cytometry, validation set, primary screen (AID 588685;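 active = differentiation response of at least 50%, scaled between solvent and reference control, from cells with both markers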;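 note: compound exposure lasts four days before antibody staining and flow analysis; 0% = DMSO wells and 100% = 5 µM fulvestrant positive control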). Conditions: stronger effect = higher value, normalized: vehicle 0, fulvestrant 100.

Molecules are shown by their SMILES. Results filed as inconclusive are left out. Calls of active or inactive are those of the source.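 Rule for the calls, unless noted: active = inhibition above 54%, about 3 SD of non-fluorescent compounds; inactive = the rest.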

Here are results for 5 molecules from PubChem BioAssay.

ATP-binding cassette sub-family B member 6 (Homo sapiens), sequence (Q9NP58 whole entry, looked up): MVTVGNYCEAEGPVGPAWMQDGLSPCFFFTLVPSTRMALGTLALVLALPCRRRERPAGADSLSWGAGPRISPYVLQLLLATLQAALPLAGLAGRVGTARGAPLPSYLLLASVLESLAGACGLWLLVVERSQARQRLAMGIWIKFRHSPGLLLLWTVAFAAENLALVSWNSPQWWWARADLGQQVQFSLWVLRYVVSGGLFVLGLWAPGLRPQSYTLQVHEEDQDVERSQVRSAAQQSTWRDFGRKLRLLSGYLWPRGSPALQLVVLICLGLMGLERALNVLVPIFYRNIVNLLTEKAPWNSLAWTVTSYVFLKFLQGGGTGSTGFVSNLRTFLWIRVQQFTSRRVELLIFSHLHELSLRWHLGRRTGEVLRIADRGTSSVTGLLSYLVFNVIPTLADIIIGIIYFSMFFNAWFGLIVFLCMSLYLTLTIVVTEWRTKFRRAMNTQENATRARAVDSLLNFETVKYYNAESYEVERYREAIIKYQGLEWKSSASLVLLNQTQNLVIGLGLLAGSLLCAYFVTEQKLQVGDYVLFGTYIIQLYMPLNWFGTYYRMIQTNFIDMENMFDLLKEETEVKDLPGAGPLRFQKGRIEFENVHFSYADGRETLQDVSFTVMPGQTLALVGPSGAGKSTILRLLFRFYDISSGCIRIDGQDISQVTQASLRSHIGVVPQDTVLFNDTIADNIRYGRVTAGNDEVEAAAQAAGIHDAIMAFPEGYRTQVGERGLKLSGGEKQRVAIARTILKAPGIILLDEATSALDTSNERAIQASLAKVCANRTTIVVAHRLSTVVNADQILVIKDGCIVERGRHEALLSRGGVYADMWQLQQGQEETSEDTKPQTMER

With `COc1ccc(OC)c(-n2c(Cn3c(-c4ccccn4)nc4ccccc43)n[nH]c2=S)c1`, the percent of DMSO control GFP in assay [1] was 98.5% (inactive). The GFP response vs DMSO in assay [2] was 101% (inactive); in [4], 90.3% (inactive). The percent response of DMSO control in [3] is 93% (inactive). Further, the GFP response, % of DMSO in assay [5] is 91.8% (inactive). This molecule also had a double positive events in assay [6] of 62.6%. Besides, the vesicle binding response in assay [6] is 144% (inactive). Further, the inhibition in assay [7] was 7.22% (inactive); in assay [10] it was 6.75% (inactive); in assay [14] it was -8% (inactive). Further, the superoxide response (% of plate) in [8] is 97.4% (inactive). In addition, the aptamer binding inhibition in assay [9] is 1% (inactive). In addition, the response in [11] is -0.2% (inactive). In addition, the binding (% of control) in assay [12] was 105% (inactive). The efflux inhibition (fraction of control) in [13] was 0.44 (active). Moreover, the differentiation response in assay [15] is -9.89% (inactive).

As to `CCOC(=O)Nc1ccc2c(c1)N(C(=O)CCN1CCOCC1)c1ccccc1S2`, the percent of DMSO control GFP in [1] was 107% (inactive). Further, the GFP response vs DMSO in assay [2] was 102% (inactive); in assay [4], 92.3% (inactive). Besides, the percent response of DMSO control in assay [3] is 109% (inactive). For the same molecule, the GFP response, % of DMSO in assay [5] is 109% (inactive). The molecule also registered a double positive events in assay [6] of 48.8%. The vesicle binding response in [6] was 120% (inactive). The inhibition in [7] is -8.64% (inactive); in assay [10] it was 9.79% (inactive); in assay [14] it was 8% (inactive). The superoxide response (% of plate) in assay [8] was 106% (inactive). Further, the aptamer binding inhibition in assay [9] is 0% (inactive). The response in [11] is -2.72% (inactive). For the same molecule, the binding (% of control) in [12] is 97.3% (inactive). In addition, the efflux inhibition (fraction of control) in [13] is -0.43 (inactive). The differentiation response in assay [15] is -8.27% (inactive).

On to `CC(=O)O[C@H]1CSC[C@H]1NC(=O)c1ccccc1`, for which, in assay [1], the percent of DMSO control GFP is 101% (inactive). The GFP response vs DMSO in assay [2] was 91.8% (inactive); in assay [4] it was 102% (inactive). The percent response of DMSO control in assay [3] was 106% (inactive). Further, the GFP response, % of DMSO in [5] was 101% (inactive). In assay [6], the double positive events amounted to 60.9%. For the same molecule, the vesicle binding response in assay [6] is 233% (inactive). Also, the inhibition is -7.7% (inactive) in [7], -16.1% (inactive) in assay [10] and 12% (inactive) in [14]. Also, the superoxide response (% of plate) in [8] is 104% (inactive). In [9], the aptamer binding inhibition was -6% (inactive). Also, in assay [11], the response was -9.38% (inactive). Moreover, in assay [12], the binding (% of control) is 102% (inactive). In addition, the efflux inhibition (fraction of control) in assay [13] was -0.28 (inactive). For the same molecule, the differentiation response in assay [15] is -13.1% (inactive).

As for `c1ccc2c3c(c(CN4CCCCC4)cc2c1)COC3`, the percent of DMSO control GFP in assay [1] was 109% (inactive). The GFP response vs DMSO is 116% (inactive) in [2] and 122% (inactive) in assay [4]. In addition, the percent response of DMSO control in assay [3] is 127% (active). Further, the GFP response, % of DMSO in assay [5] was 104% (inactive). The molecule also yielded a double positive events in assay [6] of 38%. Besides, the vesicle binding response in assay [6] is 176% (inactive). For the same molecule, the values for the inhibition in assay [7], in assay [10] and in assay [14] were -8.64% (inactive), -17.7% (inactive) and 11% (inactive), respectively. The superoxide response (% of plate) in [8] is 116% (inactive). Further, the aptamer binding inhibition in assay [9] was -6% (inactive). Also, the response in [11] is 4.2% (inactive). In addition, the binding (% of control) in assay [12] was 107% (inactive). In [13], the efflux inhibition (fraction of control) is -0.12 (inactive). Moreover, the differentiation response in [15] is -14.7% (inactive).

For `COc1ccc(-c2[nH]ncc2C=O)cc1OC`, the percent of DMSO control GFP in assay [1] was 99.3% (inactive). Moreover, the GFP response vs DMSO is 96.9% (inactive) in assay [2] and 91.3% (inactive) in [4]. In addition, the percent response of DMSO control in [3] was 106% (inactive). Further, in assay [5], the GFP response, % of DMSO is 95.8% (inactive). For the same molecule, the double positive events in assay [6] is 52%. Also, the vesicle binding response in assay [6] is 201% (inactive). Moreover, the inhibition in assay [7] is -1.17% (inactive); in assay [10], 11.3% (inactive); in assay [14], 8% (inactive). Also, the superoxide response (% of plate) in assay [8] is 93.7% (inactive). For the same molecule, the aptamer binding inhibition in assay [9] was 2% (inactive). Further, the response in [11] is 3.37% (inactive). Also, the binding (% of control) in [12] was 101% (inactive). Further, the efflux inhibition (fraction of control) in assay [13] was -0.12 (inactive). Moreover, the differentiation response in assay [15] was -11.5% (inactive).

A word on the inhibition: it is the change of the read-out against control, counted positive when it falls.
